Source: PubChem BioAssay
B2AR arrestin = agonists driving beta-arrestin recruitment to human beta2-adrenergic receptor. P07550. beta-arrestin recruitment to beta2AR, cell-based reporter. Potency, µM (doses to about 46.1 µM), without a hit: at the top dose activation, hits mostly activators. 0.02% of 330,000 active. AID 492947;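 note: potency is the fitted concentration of half-maximal effect; 0% = DMSO controls and full agonism = EC100 isoproterenol or metaproterenol; nearly all actives have a fitted effect of over 65% in size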
Target sequence (P07550 whole entry, looked up): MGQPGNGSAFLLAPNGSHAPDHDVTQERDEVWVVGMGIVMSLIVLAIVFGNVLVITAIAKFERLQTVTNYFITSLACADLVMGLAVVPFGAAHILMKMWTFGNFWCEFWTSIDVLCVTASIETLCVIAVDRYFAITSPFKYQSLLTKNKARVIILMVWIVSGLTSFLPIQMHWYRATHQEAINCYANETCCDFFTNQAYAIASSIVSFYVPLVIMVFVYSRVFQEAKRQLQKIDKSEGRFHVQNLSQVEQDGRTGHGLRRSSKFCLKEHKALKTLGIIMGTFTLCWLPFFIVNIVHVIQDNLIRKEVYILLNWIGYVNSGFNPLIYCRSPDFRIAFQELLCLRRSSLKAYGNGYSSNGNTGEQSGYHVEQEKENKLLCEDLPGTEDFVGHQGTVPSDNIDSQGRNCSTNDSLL
GAA glycogen = alters human alpha-glucosidase cleavage of glycogen; P10253; recombinant GAA, glycogen substrate, Amplex Red glucose oxidase fluorescence; Potency, µM (doses to about 76.4 µM), inactives show at the top dose activity change, negative = inhibition, most hits filed as inhibitors; 0.38% of 300,000 active;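 note: potency is the fitted concentration of half-maximal effect; 0% = full enzyme reaction and -100% = no-enzyme basal signal; the screen sought inhibitors and activators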
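Recombinant enzyme (4 nM final) with compounds titrated up to 77 uM and bovine liver glycogen (30 ug) in citrate pH 5.0, 0.01% Tween-20, 37 C 40 min. Released glucose detected by Amplex Red/glucose oxidase (Ex 573/Em 610); AC50 from Hill fits.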
GAA inh = blocks human lysosomal alpha-glucosidase; P10253; purified human GAA, 4-MU-alpha-glucoside fluorescence; Potency, µM (highest dose often 76.9 µM), inactives show at the top dose activity change, negative = inhibition, hits mostly inhibitors; 0.005% of 200,000 active;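 note: potency is the fitted concentration of half-maximal effect; plate controls were uninhibited enzyme wells for no effect and no-enzyme background for full effect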
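Activity normalized between no-enzyme (basal) and enzyme-only wells. Conditions: 4 nM human enzyme, 400 uM fluorogenic substrate, citrate/phosphate pH 5.0 with Tween-20, 20 min room temperature, compounds up to 77 uM.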
aGlu spleen mod = inhibits or activates alpha-glucosidase in human spleen homogenate; P10253; human spleen homogenate, 4-MU-alpha-glucoside fluorescence; Potency, µM (doses to about 79.9 µM), for the others: top-dose activity change, negative = inhibition, hits mostly inhibitors; 0.006% of 240,000 active;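 note: potency is the fitted concentration of half-maximal effect; 0% = enzyme with vehicle and -100% = no enzyme basal signal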
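AC50 values come from Hill-equation fits of concentration-response data, normalized to no-enzyme and full-activity controls. Enzyme source: 1 ug human spleen homogenate; 1 mM fluorogenic 4-MU glucoside, pH 5.0 citrate buffer, 37 C, 40 min.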
FBPA coupling cs = counter-screen for Giardia aldolase inhibitors: coupling enzyme system; coupling enzyme system counterscreen, AmpLite Red fluorescence; activity change, negative = inhibition, % at 58.2 µM, hits read low; 0.67% of 290,000 active; AID 2472; in the data active = activity change below about -30%
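Activity here indicates interference with the coupling reaction, not aldolase inhibition. Compounds at 57.5 uM final met coupling enzymes for 10 min at RT; substrate and AmpLite Red detection followed, with a 525/598 nm fluorescence read after 20 min.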
The depositor's hits bear a star; u = inconclusive; x = not tested or not shown; ! = not active in a repeat; [ ] = another dose, or the depositor's remark. A selection: hits, their analogues and other compounds. The true share with any hit is near 0.85%. Unless noted, calls come from the whole dose curve; as a rule, active = well fitted curve in the direction sought with a large enough effect; inconclusive = small, poorly fitted or top-dose-only effect, or another doubt; inactive = no such curve, though single readings can be large; an effect the other way counts as inactive or inconclusive. Unless noted, % is set by controls: 0 for no effect and ±100 for the full control effect.

SMILES	B2AR arrestin	GAA glycogen	GAA inh	aGlu spleen mod	FBPA coupling cs
O=S(=O)(Nc1cc(Sc2ncn[nH]2)c(O)c2ccccc12)c1ccccc1	0%	u	-4%	6%	-55*
CC[C@H](C)[C@H](NC(=O)[C@H](Cc1ccc(O)cc1)NC(=O)[C@@H](NC(=O)[C@H](CCCN=C(N)N)NC(=O)[C@@H](N)CC(=O)O)C(C)C)C(=O)N[C@@H](Cc1cnc[nH]1)C(=O)N1CCC[C@H]1C(=O)O	x	x	x	0%	-1
Cn1c(-c2ccc3c(c2)OCO3)cnc1NCc1ccccc1	0%	u	8%	-1%	x
NC(=O)C1CCN(C(=S)c2ccc(-c3ccc(Br)cc3)o2)CC1	0%	8%	-2%	-4%	-33*
C=CCn1c(NS(=O)(=O)c2ccccc2)c(S(=O)(=O)c2ccc(C)cc2)c2nc3ccccc3nc21	0%	10%	-3%	4%	-59*
COCCNc1c(-c2ccc(O)cc2)nc2ccc(Cl)cn12	0%	10µM*	1%	-13%	-7
O=C(CCCOc1ccc(Cl)cc1Cl)N/N=C/c1cccc([N+](=O)[O-])c1	0%	12%	2%	-1%	-39*
O=C(NCc1ccco1)c1cccn2c(=O)c3cc4ccccc4cc3nc12	-1%	3%	-2%	3%	-31*
CCCC[C@]12Cc3ccccc3[C@H](O1)C1=C(O2)C(=O)c2ccccc2C1=O	0%[9.22 µM]	-6%[15.3 µM]	x	x	0
COc1ccc2[nH]cc(CCNc3ccnc(-c4ccc(C(=O)N(C)C)cc4)n3)c2c1	x	x	x	9%	-4
CC(=O)O[C@@H]1CC(C)=C2[C@H]1[C@H](C)CC[C@H]2/C=C(\C)C(=O)O	x	x	x	-6%	x
N#CC1=C(SCC(=O)c2cc3ccccc3oc2=O)NC(=O)C(C#N)C12CCCC2 (configuration not stated)	1%	22µM*	-9%	-5%	-6
CCN1C(=O)[C@H]2[C@H]3[C@H](O)[C@H](O)C/C(=N/OCc4ccccc4)[C@H]3CC[C@@H]2C1=O	x	x	x	1%[17.4 µM]	0
O=C(NCCn1cc(SCc2ccc(F)cc2)c2ccccc21)c1c(F)cccc1F	0%	2%[76.3 µM]	-3%[15.4 µM]	1%	-39*
Cc1cc(C)n(-c2ncc3c(n2)N(CCO)CCOC3=O)n1	-1%	10%	-17%	8%	1
C/C=C(/C)C(=O)O[C@H]1CC(C)=CC(=O)[C@@]2(C)CC[C@@](O)(C(C)C)[C@H]12	x	x	x	6%	5
COc1cc(CNc2ccc3[nH]c(=O)[nH]c3c2)cc(Cl)c1OCC(=O)NC(C)(C)C	0%	-18%	0%	-3%	-44*
C=CCc1cccc(/C=N/c2ncccc2O)c1O	0%	u	-2%	-15%	-43*
COc1ccc2c(c1)OCC1=C2CCC2(C)C(=O)CC=C12 (configuration not stated)	0%	-16%	6%	-4%	-34*
O=c1cc(-c2ccc(F)cc2)[nH][nH]1	0%	-4%	-2%	0%	-1
CC(/C=N/NC(=O)c1cc(-c2ccncc2)nc2ccccc12)=C\c1ccco1	0%	-26%	-5%	1%	-40*
CNc1nc2[nH]c(=O)c3c(c2s1)OC(N)=C(C#N)C3c1cccc(F)c1 (configuration not stated)	0%	18%	-1%	-6%	-51*
O=C(NCCn1cc(SCc2ccccc2)c2ccccc21)c1c(F)cccc1F	-1%	-1%	-4%	-6%	-12
CO[C@H]1/C=C/O[C@@]2(C)Oc3c(C)c(O)c4c(O)c(c(C=NN5CCN(C)CC5)c(O)c4c3C2=O)NC(=O)/C(C)=C\C=C\[C@H](C)[C@H](O)[C@@H](C)[C@@H](O)[C@@H](C)[C@H](OC(C)=O)[C@@H]1C	-1%	x	x	x	x
CCOc1ccccc1N1CCN(CC(=O)Nc2cc(C)on2)CC1	0%	2%	0%	0%	-1
SMILES	B2AR arrestin	GAA glycogen	GAA inh	aGlu spleen mod	FBPA coupling cs
Cc1c([N+](=O)[O-])cc(C(=O)Nc2ccc(Cc3ccncc3)cc2)cc1[N+](=O)[O-]	0%	4%	-7%	0%	2
COc1ccc(-n2c(N)c(C(=O)NCc3ccco3)c3nc4ccccc4nc32)cc1	-1%	4%	u	27%	-7
c1coc(-c2nc(-c3ccco3)c(-c3ccco3)nc2-c2ccco2)c1	0%	-9%	5%	-6%	-14
Cc1noc(C)c1-c1ccc2ncnc(NCc3ccc(C(F)(F)F)cc3)c2c1	x	x	x	8%	-2
COc1ccc(-c2c(C(=O)O)nc3ccccc3c2C(=O)O)cc1	-1%	-1%	0%	-2%	-34*
Cc1nnc(N/N=C/c2c(O)n(-c3cccc(C(F)(F)F)c3)c(=O)c3ccccc23)[nH]c1=O	-1%	25µM*	-2%	-3%	-4
Cc1cccc(NC(=S)N(C)C)c1C	-1%	7%	-9%[15.4 µM]	1%	1
N#C/C(=C\c1ccc(N2CCOCC2)o1)c1nc2ccccc2[nH]1	0%	-16%	-7%	1%	-49*
N[C@@H](CSSC[C@H](N)C(=O)O)C(=O)O	x	x	x	-1%	-1
CC(C)NC(=O)CSc1nccc(-c2cccs2)n1	0%	6%	-1%	-2%	2
CCC(C)c1ccc(O)c(N)c1 (configuration not stated)	0%	25µM*	-4%	9%	-3
Cc1cc2c(NC(=O)CC(C)(C)CC(=O)O)cccc2nn1	0%	-2%	x	2%	-36*
COC(=O)C1=C[C@@H](C(=O)OC)C2C3=C(C(=O)[C@@]2(C)NC(=O)c2ccccc2)[C@H](C)n2c(=O)n(C)c(=O)n2[C@@H]3C1 (some centres not stated)	x	x	x	-9%	3
CCOC(=O)/C(=N\Nc1ccc(OC)cc1)c1csc(Nc2ccccc2)n1	0%	25µM*	-3%	-6%	-9
Oc1ccccc1CNc1cnc2ccccc2c1	-1%	4%	8%	4%	0
Cc1cnc(CNc2nc(-c3ccc(N(C)C)cc3)nc3ccccc23)cn1	x	x	x	3%	0
Cc1cc2nc3c(=O)[nH]c(=O)nc-3n(CC(O)C(O)C(O)CO)c2cc1C (configuration not stated)	x	x	x	-7%	-33*!
Cc1cc(S(=O)(=O)Nc2c(C(=O)O)[nH]c3ccccc23)ccc1F	0%	2.2µM*	2%	-7%	-6
CCCCC/C=C\C[C@@H](O)/C=C/C=C/C=C/[C@@H](O)CCCC(=O)O	x	x	x	0%	0
CC[C@H](C)[C@H](NC(=O)[C@H](C)NC(=O)[C@@H](N)C(C)C)C(=O)N[C@H](C(=O)N[C@H](C(=O)N[C@@H](CC(C)C)C(=O)N[C@H](C(=O)N[C@@H](CCCCN)C(=O)O)C(C)C)C(C)C)[C@@H](C)O	x	x	x	-8%	3
O=S(=O)(Nc1cccc2ncccc12)c1cccs1	-1%	0%	4%	4%	-38*
CCCc1[nH]nc2c1C(c1ccc(OC)c(CSC3=NCCS3)c1)C(C#N)=C(N)O2 (configuration not stated)	0%	-16%	-8%	-2%	-41*
COc1cccc(NS(=O)(=O)c2ccc(S(=O)(=O)N3CCCC3)cc2)c1	0%	x	x	x	x
CCN(CC)CC1CCN(c2ncc3ncnc(Nc4ccc(F)c(Cl)c4)c3n2)CC1	x	x	x	3%	1
